In general, inhibition refers to the change of the read-out against control, counted positive when it falls.

Calls of active or inactive are those of the source. How the calls were made is not given here.

The target of the experiment is Pantothenate synthetase (Mycobacterium tuberculosis (strain ATCC 25618 / H37Rv)) (UniProt P9WIL5). The experiment is described as follows: Recombinant Mtb pantothenate synthetase (PanC) inhibitors, coupled enzyme, confirmatory (AID 375).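 Further: 0% = full reaction with vehicle and 100% = no enzyme background.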 The conditions noted are these: coupled enzyme assay; at 10 µM, active compounds read high.
Pantothenate synthetase (Mycobacterium tuberculosis (strain ATCC 25618 / H37Rv)), sequence (P9WIL5 whole entry, looked up): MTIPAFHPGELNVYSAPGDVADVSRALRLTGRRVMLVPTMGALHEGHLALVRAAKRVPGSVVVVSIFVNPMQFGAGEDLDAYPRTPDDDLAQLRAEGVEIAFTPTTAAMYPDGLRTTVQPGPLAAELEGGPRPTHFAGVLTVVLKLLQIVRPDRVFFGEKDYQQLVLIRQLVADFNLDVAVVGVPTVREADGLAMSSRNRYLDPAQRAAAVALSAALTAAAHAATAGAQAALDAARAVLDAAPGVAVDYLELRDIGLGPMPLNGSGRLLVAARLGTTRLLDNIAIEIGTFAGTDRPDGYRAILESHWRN
Turning to `CC(C)OC(=O)c1cc(NC(=O)C2C3CCC(O3)C2C(=O)O)cc(C(=O)OC(C)C)c1` (configuration not stated), the inhibition is 0% (inactive). With `O=C(COC(=O)c1cnccn1)Nc1ccc2c(c1)OCO2` the figure was 7% (inactive). For the compound `COC(=O)CCC(=O)CN`, the inhibition is 0% (inactive). As to `CC1(C)CC(=O)CC(C2(O)C(=O)N(Cc3ccccc3)c3ccccc32)O1` (configuration not stated), the inhibition is 0% (inactive).

On to `Cc1cc(C(=O)Nc2nc3c(s2)CCCC3)cs1`, for which the inhibition is 0% (inactive). Regarding `C=C(C)Cn1c(N2CCN(CC)CC2)nc2c1c(=O)[nH]c(=O)n2C`, the inhibition was 0% (inactive). For `CCOC(=O)N1CCN(C(=O)CN(C)S(=O)(=O)c2ccc(OC)c(OC)c2)CC1`, the inhibition was 0% (inactive). With `CCOC(=O)N1CCC(NC(=O)CS(=O)(=O)Cc2nc(-c3ccccc3C)oc2C)CC1`, the inhibition is 3% (inactive). For `CCSc1nnc(-c2ccc(OC)cc2)o1`, the inhibition is 0% (inactive). The value for `COC(=O)c1cc2ccsc2n1CC(=O)Nc1cc(C)cc(C)c1` was 0% (inactive); that for `CCn1ncc(Cl)c1C(=O)Nc1ccncc1` was 3% (inactive); that for `Cc1nc(SCC(=O)NCc2ccco2)c2c(C)c(C)sc2n1` was 5% (inactive).

With `COc1ccc(CNC(=O)C(c2ccco2)N(Cc2cccs2)C(=O)Cc2cccs2)cc1` (configuration not stated), the inhibition was 0% (inactive). For the compound `O=C1CN(C(=O)COC(=O)C23CC4CC(CC(O)(C4)C2)C3)c2ccccc2N1`, the inhibition was 19% (inactive). The value for `FC(F)(F)c1cccc(N2CCN(Cc3cccnc3)CC2)c1` was 4% (inactive); that for `CCOc1ccccc1C(=O)Nc1nnc(CC)s1` was 0% (inactive); that for `CCOC(=O)c1cc2c(=O)n3ccccc3nc2n(CCCOC)c1=NC(C)=O` was 1% (inactive).
